This note sets out measurements from PubChem BioAssay AID2716 (Broad Institute, 2010).

The structures appear in SMILES notation. About 3,300 (1%) of roughly 320,000 compounds were called active. This is one part of a sample in which actives are shown more often than they occur.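 The calls were made as follows: active = every valid replicate shows activation above 250% relative to neutral control wells; inactive = the rest, any valid replicate at or below 250%.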

The nature of the assay: restored growth of temperature-sensitive Mot1-301 yeast – S. cerevisiae, ATP luminescence, 38.5C, SUMOylation pathway inhibitor project, primary screen (AID 2716).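 Also: OY570 slx delta 5 strain wells were the positive control but not used for scaling.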 The conditions noted are these: S. cerevisiae Mot1-301 growth rescue, at 18.8 µM, active compounds read high, percent above DMSO median, 100 means doubled.
As for `Cc1cc(C(=O)NNC(=O)c2ccccc2O)c(C)o1`, the growth rescue was -0.00731% (inactive).

As to `Cc1ccc(-c2cn3cc(C)ccc3n2)cc1`, the growth rescue is 297% (active).

As for `O=C(NCc1ccccc1Cl)NC(=O)c1csc([N+](=O)[O-])c1`, the growth rescue was -7.29% (inactive). Consider `COCCNC(=O)C(c1ccc(C)cc1)N(C(=O)CCC(=O)Nc1ccccn1)c1cccc(C)c1` (stereo not given), for which the growth rescue was 451% (active).

On to `C#CCOCCOCCOCCNc1nc(N2CCN(C(=O)[C@H](CCC(=O)O)n3cc(CN)nn3)CC2)nc(N2CCN(C(=O)[C@H](CCC(=O)O)n3cc(CN)nn3)CC2)n1`, for which the growth rescue is -22.6% (inactive).

With `COc1ccc(OCc2cn3c(C)cc(C)nc3n2)cc1`, the growth rescue was 1.72% (inactive).

In the case of `C/C(CC(=O)NC(C)c1ccccc1)=N\NC(N)=S` (stereo not given), the growth rescue is 317% (active). For `O=C(NC1CCN(C(=S)NCc2ccco2)CC1)c1ccc(F)cc1` the value was -3% (inactive); for `O=S(=O)(Nc1ncnc2sccc12)c1cccc(F)c1`, 5.08% (inactive). For `COc1ccc(OC)c(CNC(=O)c2cc(=O)[nH]c3ccc(S(=O)(=O)N4CCCC4)cc23)c1` the value was 46.7% (inactive); for `CC(=C/c1ccccc1)/C=N/NC(=O)c1cc(C)oc1C`, 2.01% (inactive).

For `CCCCCCCCc1c(O)nc(-n2[nH]c(C)c(CCO)c2=O)[nH]c1=O`, the growth rescue was 605% (active). The figure for `CCN(CC)CCNCc1ccc(OCc2ccc(Cl)nc2)c(OC)c1` is -8.12% (inactive); for `CCCCn1c(SCC(=O)NCCc2ccc(OC)c(OC)c2)nc2c1c(=O)n(C)c(=O)n2C` it is -22.4% (inactive). `COc1cc2ccccc2cc1C(=O)Nc1ccc(N2CCOCC2)cc1`: the growth rescue was 4.29% (inactive). The figure for `Cc1ccc2c(c1)N(CC(=O)NCC1CCCO1)C(=O)CO2` (stereo not given) is 346% (active); for `NC(=O)C1(C(N)=O)OC1c1ccc(Cl)cc1Cl` (stereo not given) it is -6.75% (inactive).

Turning to `CCNc1nc(N)nc(-c2cc(Cl)ccc2OC)n1`, the growth rescue was 263% (active). The figure for `CCOc1cc2[nH]c(=S)n(Cc3ccc(C(=O)N4CCN(C)CC4)cc3)c(=O)c2cc1OCC` is -1.75% (inactive); for `O=C(c1cccc(F)c1)N1CCC(O)(c2cccnc2)CC1` it is 16% (inactive); for `O=C(COc1cccc2c1CCNC2=O)NC1CCCCC1` it is -3.62% (inactive).

As for `NS(=O)(=O)c1ccc(CNC(=S)NC(=O)c2ccco2)cc1`, the growth rescue is -10.3% (inactive).

With `O=[N+]([O-])/C=C/c1ccc2c(ccn2Cc2ccccc2)c1`, the growth rescue was 436% (active). For `CN1C(=O)CC(c2ccccc2)C1=O` (stereo not given), the growth rescue is 8.06% (inactive).

Take `O=C(Nc1ccc(S(=O)(=O)Nc2ncccn2)cc1)C12CC3CC(CC(C3)C1)C2`: the growth rescue is 35.6% (inactive).

With `COc1ccc(CCN2C(=O)N(c3ccc(OC)cc3)C(=O)C2CC(=O)Nc2ccc(OC)cc2)cc1` (stereo not given), the growth rescue was -12.2% (inactive). In the case of `O=C(NCc1ccccc1Cl)c1ccc2c(=O)n(CC3CCCO3)c(=S)[nH]c2c1` (stereo not given), the growth rescue is -7.73% (inactive).

As to `O=C(/C=C/c1ccco1)NC(=S)N1CCCCC1`, the growth rescue is -4.55% (inactive).

`O=C(O)Cc1ccc(NCc2ccccc2Cl)cc1`: the growth rescue is 67.5% (inactive). For `CCOC(=O)C1CCc2nc3ccccc3c(=O)n21` (stereo not given) the value was 141% (inactive); for `CN(C)Cc1c(C#N)c2ccccc2n1C`, 63.2% (inactive). For the compound `COCC(=O)Nc1cc(C(=O)OC)cc(C(=O)OC)c1`, the growth rescue was 10% (inactive).

Consider `CC1CC2=C(CC1/C=N/NC(N)=S)C(C)(C)CCC2` (stereo not given), for which the growth rescue is 94.7% (inactive). As to `CC1Cc2ccccc2N1C(=O)CSc1nnc(-c2ccc(S(=O)(=O)N3CCCC3)cc2)n1C` (stereo not given), the growth rescue was -12% (inactive). For `CCOC(=O)C1CCCN(C(=O)c2ccc(C)c(S(=O)(=O)N3CCCCC3)c2)C1` (stereo not given) the value was -5.7% (inactive); for `O=C(CSc1nnc(-c2ccncc2)o1)Nc1cccc(Cl)c1`, -11.5% (inactive); for `CCOc1cnc(-c2c(-c3ccccc3Cl)noc2C)o1`, 675% (active). The figure for `Cc1cc(NC(=O)CSc2ncc(C(F)(F)F)cc2Cl)no1` is 6.57% (inactive); for `O=S(=O)(NCC1OCCc2ccccc21)c1ccccc1` (stereo not given) it is -12.3% (inactive). For `O=C1C=CN2CCCC2CC1` (stereo not given) the value was 51.5% (inactive); for `Cc1nc2sc(C(c3ccco3)N3CCC4(CC3)OCCO4)c(O)n2n1` (stereo not given), -10% (inactive); for `CCOc1ccc(C(C(=O)NC2CCCC2)N(C(=O)c2snc(C(N)=O)c2N)C2CCCC2)cc1` (stereo not given), 922% (active). For `CCOc1ccc(C(C)C)cc1S(=O)(=O)n1nc(C)cc1C`, the growth rescue was -14.9% (inactive). For `COC(=O)CCSc1nccn1Cc1ccccc1`, the growth rescue is -6.82% (inactive). For `CCOc1ccc(CCNC(=O)COC(=O)CCS(=O)(=O)c2ccc(C)cc2)cc1OCC`, the growth rescue is -6.14% (inactive). Regarding `C[C@H](CO)N1C[C@H](C)[C@H](CN(C)CC2CC2)Oc2ccc(NC(=O)CCN3CCOCC3)cc2C1=O`, the growth rescue is -13.9% (inactive). Consider `Fc1ccccc1-c1cc2cc3c(cc2cn1)OCO3`, for which the growth rescue is 579% (active).

`Cc1ccc(S(=O)(=O)N(C)C)cc1NC(=O)COC(=O)c1c(C)noc1C`: the growth rescue is 358% (active). The figure for `COc1cccc(CNC(=O)Cn2c(=O)oc3cc(S(=O)(=O)N4CCCCC4)ccc32)c1` is 4.01% (inactive); for `Cn1c(=O)c2c(ncn2CCc2ccccc2)n(C)c1=O` it is 43.8% (inactive). Consider `Cc1sc2nc(CSCC(=O)NC3CCCCC3)[nH]c(=O)c2c1C`, for which the growth rescue was 345% (active). On to `Cc1cccc(NC(=O)CCn2c(=O)oc3ccccc32)c1`, for which the growth rescue was -12.1% (inactive). The figure for `Cc1ccc(Nc2cc(C)nc3c(C)ccc([N+](=O)[O-])c23)cc1` is 888% (active); for `CCCC(=O)Nc1nc2ccc(NC(=O)c3c(F)c(F)c(OC)c(F)c3F)cc2s1` it is -0.657% (inactive); for `Cc1c(C(N)=O)sc2ncn(CCOc3ccccc3)c(=O)c12` it is -2.19% (inactive).

In the case of `Cc1nc2ccccc2n1C(=O)N1CCOCC1`, the growth rescue is -12.1% (inactive). For `CCOC(=O)C(NC(C)=O)C(=O)Nc1ccc(OC)cc1` (stereo not given) the value was 5.5% (inactive). For `COc1ccc(C(C(=O)NC2CCCCC2)N(C(=O)c2snc(C(N)=O)c2N)c2ccccc2OC)cc1` (stereo not given) the value was -0.518% (inactive). In the case of `Cc1cccc2c1N(CCOc1ccccc1)C(=O)C2=O`, the growth rescue is -12.8% (inactive).

Consider `O=S(=O)(c1ccc(SCc2ccc(Br)cc2)nc1)N1CCOCC1`, for which the growth rescue is 0.526% (inactive).

Turning to `O=C(NNS(=O)(=O)c1c(F)cc(F)c(Cl)c1F)C12CC3CC(CC(C3)C1)C2`, the growth rescue was 1720% (active). For `COc1cccc(/C=N\Nc2nncc(-c3ccccc3)n2)c1` the value was -1.53% (inactive); for `Cc1ccc(NC(=O)Nc2cccnc2)cc1`, -4.18% (inactive); for `Cc1ccc(N(C(=O)Cc2cccs2)C(C(=O)NCC2CCCO2)c2ccncc2)cc1` (stereo not given), 5.34% (inactive).

On to `Cc1nn(CCOc2ccccc2)c(=O)n1-c1ccccc1F`, for which the growth rescue is 1160% (active). For `Cc1ccccc1NC(=O)C(C)OC(=O)CCC(=O)N(CC(C)C)c1c(N)n(CC(C)C)c(=O)[nH]c1=O` (stereo not given) the value was -16.2% (inactive). `COc1cccc(OC)c1C(=O)Nc1ccc(Cc2ccncc2)cc1`: the growth rescue is 12.2% (inactive). For `CCCCCc1c(C)nc(N2CCN(Cc3ccc4c(c3)OCO4)CC2)[nH]c1=O`, the growth rescue was -20.3% (inactive). For `COc1ccc(C(C#N)(CC(=O)O)c2cnccn2)cc1OC` (stereo not given) the value was -15.4% (inactive); for `O=C1CCCC2=C1C(c1cccs1)n1nc(SCc3ccccc3)nc1N2` (stereo not given), 10.5% (inactive); for `Cc1cccn2c(=O)c3cc(C(=O)NCC4CCCO4)c(=N)n(Cc4ccc(F)cc4)c3nc12` (stereo not given), -5.43% (inactive). For `CCn1c(SCC(=O)Nc2ccc(S(=O)(=O)Nc3onc(C)c3C)cc2)nnc1-c1ccccc1`, the growth rescue is 8.66% (inactive). The figure for `COc1ccccc1CNC(=O)COC(=O)CNS(=O)(=O)c1ccc(NC(C)=O)cc1` is -0.994% (inactive); for `Cc1cc(C)c(S(=O)(=O)Nc2c(C)n(C)n(-c3ccccc3)c2=O)cc1[N+](=O)[O-]` it is -5.42% (inactive). With `COC(=O)c1ccc(C(NC(=O)OCc2ccccc2)/C(F)=C/[C@@H](C)C(=O)O)cc1` (stereo not given in full), the growth rescue was -2.48% (inactive).

For `Cc1c(NC(=O)c2c([N+](=O)[O-])cnn2C)c(=O)n(-c2ccccc2)n1C`, the growth rescue is 0.562% (inactive). Turning to `CC(C)NC(=O)Nc1cccc2c1O[C@@H](CN(C)S(=O)(=O)c1ccc(F)cc1)[C@@H](C)CN([C@H](C)CO)C2=O`, the growth rescue is -15.3% (inactive). For `CC(=O)N(c1ccc2oc(=O)sc2c1)S(=O)(=O)c1ccc(C)cc1` the value was 1.25% (inactive). As for `CC(C)c1ccc(S(=O)(=O)NC2CCCC2)cc1`, the growth rescue was 306% (inactive). On to `FC(F)(F)c1cccc(NC(=S)Nc2cccc(Cl)c2)c1`, for which the growth rescue is 2.73% (inactive). The figure for `Cc1ccc(C(c2sc3nc(C)nn3c2O)N2CCN(c3ccccc3)CC2)cc1` (stereo not given) is 6.75% (inactive); for `N/C(=N\OC(=O)Nc1ccccc1)c1ccno1` it is 4.96% (inactive). For `COC(=O)c1c(C)cc(O)c(C)c1O` the value was 2.55% (inactive). The figure for `Cc1ccc(NC(=O)Nc2cccc(C(F)(F)F)c2)nc1` is 471% (active); for `O=C(Nc1ccccc1N1CCCC1)c1ccc2ccccc2c1` it is -24.5% (inactive).

As for `O=C(CSCc1ccc(Cl)cc1)N1CCCCC1`, the growth rescue was 1570% (active). For `Cc1ccc([C@@H]2CC=C(C(=O)O)[C@H](c3cccc(Cl)c3)N2S(=O)(=O)c2ccc(C)cc2)cc1` the value was 24.4% (inactive); for `CSc1ncnc2sc(C)c(C)c12`, -17.7% (inactive). With `CCOC(=O)C1CCN(C(=O)Cn2nc(C)c3c(C)n(-c4ccccc4)nc3c2=O)CC1`, the growth rescue is 34.9% (inactive).

Regarding `CCc1nc2ccccc2c(C(=O)OC2CCCCC2=O)c1C` (stereo not given), the growth rescue is 377% (active).

As to `O=C(CCNC(=O)c1ccc([N+](=O)[O-])cc1)Nc1ccccc1N1CCOCC1`, the growth rescue is -1.52% (inactive). For `COc1ccc(NC(=O)c2cc3nc(-c4ccccc4)cc(C)n3n2)cc1OC` the value was 50% (inactive); for `O=C(CN1CCCC1)N1CCN(c2ccccc2)CC1`, 0.51% (inactive).

On to `COc1ccccc1-c1nn(Cc2ccccc2)cc1C(=O)N1CCN(c2ncccn2)CC1`, for which the growth rescue is -5.43% (inactive).

`CCOC(=O)C1(Cc2cccc(OC)c2)CCCN(C(=O)CCSC)C1` (stereo not given): the growth rescue was -10.8% (inactive).
